SMILES strings stand for the structures. A number with no mark means an inactive call.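 The calls were made as follows: active = growth AUC significantly below the DMSO wells by Dunnett test; inactive = the rest.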

The first assay deals with Prolinoborus 1 (Prolinoborus fasciculus). The assay is described as follows: relative growth (AUC of 72 h growth curve relative to DMSO control, dAUC) (ratio); higher = more growth (less inhibition), active = hit call of the paper. The note with it: 20 µM. A digest of the protocol:
(§1)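 Cultures grown to carrying capacity in Luria–Bertani medium, drawn from Icelandic stream sediment and Silwood Park soil isolates and whole sediment communities, were diluted 1:100 into 96-well plates with each chemical at 20 µM (1% DMSO) and read at A600 hourly for 72 h. The spline-integrated area under the growth curve, divided by the mean of the DMSO controls, is reported as relative growth (dAUC). Values are means of three biological replicates.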
Take `Nc1c(Cl)c(F)nc(OCC(=O)O)c1Cl`: the relative growth is 1.

Take `O=C1C=C(N(Cc2ccc(Cl)nc2)CC(F)F)CO1`: the relative growth is 0.95. Turning to `CC1(C)C(C(=O)OC(C#N)c2cccc(Oc3ccccc3)c2)C1(C)C` (stereo unspecified), the relative growth was 0.893. As to `COP(=O)(OC)OC=C(Cl)Cl`, the relative growth is 0.895.

The subject of the next assay is Pseudomonas 1 (Pseudomonas baetica). The assay is described as above. The note with it: 20 µM. A digest of the protocol: as §1
For the molecule `CCOc1cc(Oc2ccc(C(F)(F)F)cc2Cl)ccc1[N+](=O)[O-]`, the relative growth is 1.08.

As for `O=C(NC(=O)c1c(F)cccc1F)Nc1ccc(OC(F)(F)C(F)OC(F)(F)F)c(Cl)c1` (stereo unspecified), the relative growth is 1.02.

With `Cc1cc(C)nc(Nc2ccccc2)n1`, the relative growth was 0.925. Still for that read-out and setting: with `CC(C)NC(=O)N1CC(=O)N(c2cc(Cl)cc(Cl)c2)C1=O` the figure was 0.913. `Cc1nnc(-c2ccccc2)c(=O)n1N`: the relative growth is 1.08.

For `CSc1nc(NC(C)C)nc(NC(C)C)n1`, the relative growth was 1.14. Still for that read-out and setting: with `C/C(=N\C#N)N(C)Cc1ccc(Cl)nc1` the figure was 0.967. On the same count and under the same terms, with `Cc1cccc2sc3nncn3c12` the figure was 1.18; with `Fc1ccc(Oc2ccnc3cc(Cl)cc(Cl)c23)cc1`, 1.07; with `COP(N)(=O)SC` (stereo unspecified), 1.04. Turning to `COc1cc(OC)nc(NC(=O)NS(=O)(=O)c2ncccc2C(=O)N(C)C)n1`, the relative growth is 0.988.

In the case of `CC[C@H]1CCC[C@H](O[C@H]2CC[C@H](N(C)C)[C@@H](C)O2)[C@@H](C)C(=O)C2=C[C@@H]3[C@@H](C=C(C)[C@@H]4C[C@@H](O[C@@H]5O[C@@H](C)[C@H](OC)[C@@H](OC)[C@H]5OC)C[C@@H]34)[C@@H]2CC(=O)O1.CC[C@H]1CCC[C@H](O[C@H]2CC[C@H](N(C)C)[C@@H](C)O2)[C@@H](C)C(=O)C2=C[C@H]3[C@@H]4C[C@H](O[C@@H]5O[C@@H](C)[C@H](OC)[C@@H](OC)[C@H]5OC)C[C@H]4C=C[C@H]3C2CC(=O)O1`, the relative growth is 1.14. Take `COC(=O)N(C(=O)N1CO[C@@]2(C(=O)OC)Cc3cc(Cl)ccc3C2=N1)c1ccc(OC(F)(F)F)cc1`: the relative growth is 1.02. Consider `N#Cc1c[nH]cc1-c1cccc2c1OC(F)(F)O2`, for which the relative growth is 0.952. With `CC(C)N(C(=O)COc1nnc(C(F)(F)F)s1)c1ccc(F)cc1`, the relative growth was 1.07. On the same count and under the same terms, with `CC1(C)C(C=C(Cl)Cl)C1C(=O)OC(C#N)c1ccc(F)c(Oc2ccccc2)c1` (stereo unspecified) the figure was 1.22; with `Cc1c(COC(=O)[C@@H]2[C@H](/C=C(\Cl)C(F)(F)F)C2(C)C)cccc1-c1ccccc1` (racemic), 0.975; with `COc1cc(C)c(C(=O)c2c(OC)ccc(Br)c2C)c(OC)c1OC`, 0.978. In the case of `CC(C)(C)C(O)(CCc1ccc(Cl)cc1)Cn1cncn1` (stereo unspecified), the relative growth was 1.15.

As to `CCCC(Cn1cncn1)c1ccc(Cl)cc1Cl` (stereo unspecified), the relative growth is 1.01. Same read-out and setting: with `C[C@@H]1[C@@H](c2ccc(Cl)cc2)SC(=O)N1C(=O)NC1CCCCC1` the figure was 0.933; with `O=C1C2(Cl)C3(Cl)C4(Cl)C(Cl)(Cl)C5(Cl)C3(Cl)C1(Cl)C5(Cl)C24Cl` (stereo unspecified), 1.01. Same read-out and setting: with `OC(Cc1ccccc1Cl)(Cn1nc[nH]c1=S)C1(Cl)CC1` (stereo unspecified) the figure was 1.02; with `CC1(C)[C@H](C(=O)O[C@H](C#N)c2cccc(Oc3ccccc3)c2)[C@@H]1C=C(Br)Br`, 1.04. Consider `N#Cc1c(Cl)c(Cl)c(Cl)c(C#N)c1Cl`, for which the relative growth was 0.975.

On to `CCOc1ccc(C(C)(C)COCc2cccc(Oc3ccccc3)c2)cc1`, for which the relative growth was 1.14. On to `Cc1cc(C(F)(C(F)(F)F)C(F)(F)F)ccc1NC(=O)c1cccc(I)c1C(=O)NC(C)(C)CS(C)(=O)=O`, for which the relative growth is 0.728. The same measure, in the same setting: with `N#Cc1nn(-c2c(Cl)cc(C(F)(F)F)cc2Cl)c(N)c1[S+]([O-])C(F)(F)F` (stereo unspecified) the figure was 0.913.

With `CNC(=O)Oc1cccc2ccccc12`, the relative growth is 0.973. On the same count and under the same terms, with `CO/N=C(/C(=O)OC)c1ccccc1CO/N=C(\C)c1cccc(C(F)(F)F)c1` the figure was 1.13; with `CC1(C)CON(Cc2ccccc2Cl)C1=O`, 1.01.

With `CCCN(CCC)C(=O)SCc1ccccc1`, the relative growth was 1.03. Regarding `CC[C@H](C)[C@H]1O[C@]2(C=C[C@@H]1C)C[C@@H]1C[C@@H](C/C=C(\C)[C@@H](O[C@H]3C[C@H](OC)[C@@H](O[C@H]4C[C@H](OC)[C@@H](O)[C@H](C)O4)[C@H](C)O3)[C@@H](C)/C=C/C=C3\CO[C@@H]4[C@H](O)C(C)=C[C@@H](C(=O)O1)[C@]34O)O2.CO[C@H]1C[C@H](O[C@H]2[C@H](C)O[C@@H](O[C@@H]3/C(C)=C/C[C@@H]4C[C@@H](C[C@]5(C=C[C@H](C)[C@@H](C(C)C)O5)O4)OC(=O)[C@@H]4C=C(C)[C@@H](O)[C@H]5OC/C(=C\C=C\[C@@H]3C)[C@]54O)C[C@@H]2OC)O[C@@H](C)[C@@H]1O`, the relative growth is 1.05. Same read-out and setting: with `Nc1c(Cl)c(F)nc(OCC(=O)O)c1Cl` the figure was 0.977. For the molecule `O=C1C=C(N(Cc2ccc(Cl)nc2)CC(F)F)CO1`, the relative growth is 1.15. On to `CC1(C)C(C(=O)OC(C#N)c2cccc(Oc3ccccc3)c2)C1(C)C` (stereo unspecified), for which the relative growth was 1.08. Same read-out and setting: with `COP(=O)(OC)OC=C(Cl)Cl` the figure was 1.08.

(Values after the supplement of paper PMC12067926.)
